The record followed here is PubChem BioAssay AID1733 (National Center for Advancing Translational Sciences (NCATS), 2009).

Records with an inconclusive call do not appear. Values without a mark were called inactive. Active and inactive are the calls of the source. Calls follow the shape of the dose curve; as a rule, active = well fitted inhibition curve with a large enough effect; inconclusive = small, poorly fitted or top-dose-only effect; inactive = flat fitted curve, though single readings scatter.

Chain of Luciferin 4-monooxygenase (Photinus pyralis) (P08659 whole entry, looked up, canonical isoform): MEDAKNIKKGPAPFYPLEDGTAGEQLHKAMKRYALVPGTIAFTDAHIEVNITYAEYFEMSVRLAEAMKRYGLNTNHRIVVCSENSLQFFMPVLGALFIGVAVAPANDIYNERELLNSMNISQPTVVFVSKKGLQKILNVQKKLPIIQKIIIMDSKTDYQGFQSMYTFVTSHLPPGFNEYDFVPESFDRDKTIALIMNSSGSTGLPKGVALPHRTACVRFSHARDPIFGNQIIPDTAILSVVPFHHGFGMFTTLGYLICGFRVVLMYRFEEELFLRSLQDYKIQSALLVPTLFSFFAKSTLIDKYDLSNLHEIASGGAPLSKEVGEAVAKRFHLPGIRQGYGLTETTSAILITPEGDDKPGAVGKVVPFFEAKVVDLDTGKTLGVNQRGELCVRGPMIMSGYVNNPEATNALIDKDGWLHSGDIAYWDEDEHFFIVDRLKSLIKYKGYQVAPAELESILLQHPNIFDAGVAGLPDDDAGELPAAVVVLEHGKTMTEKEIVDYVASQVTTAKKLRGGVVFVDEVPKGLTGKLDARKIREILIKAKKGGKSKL

In this experiment the target is Luciferin 4-monooxygenase (Photinus pyralis) (UniProt P08659). In words: Counterscreen Assay for Enhancers of SMN2 Splice Variant Expression: Interaction with Luciferase Reporter. The settings on record: purified firefly luciferase, luminescence, 5 min; series mostly up to 51 µM; activity change, negative = inhibition: at the top concentration. From the text:
NIH Chemical Genomics Center [NCGC] NIH Molecular Libraries Probe Production centers Network [MLPCN] MLPCN Grant: R03 MH084179-01 Assay Submitter (PI): Elliot Androphy NCGC Assay Overview: Spinal muscular atrophy (SMA) is caused by insufficient levels of the survival motor neuron protein SMN. The SMN locus on chromosome 5q13 contains two inverted copies of SMN called SMN1 and SMN2 which are 99% identical at the amino acid level. SMN1 is a fully functional protein and SMN2 skips exon 7 90% of the time. Skipping of exon 7 produces non-functional protein product. 10% of the SMN2 protein includes exon 7 and is fully functional. In the SMA disease state, mutations in the SMN1 locus are the cause of the disease state. Because only 10% of SMN2 is of the fully functional form, it is not sufficient to overcome the deficiency produced by the loss of the SMN1 product. A therapy that either increases the amount of SMN2 product made increases the inclusion of exon 7 has been proposed for the treatment of SMA. We have designed an assay to identify small molecules that can increase the amount of functional SMN2 product by appending a luciferase reporter gene after the native SMN2 gene, such that inclusion of exon 7 in the expressed product places the luciferase sequence in frame, thus generating functional luciferase enzyme. One potential source of false positives in the primary screening assay is stabilization of the reporter luciferase via direct binding. […]
NCGC Assay Protocol Summary: The primary screen utilizes a luciferase reporter gene assay, combining the promoter and splicing based cassettes in tandem with the major portion of the native SMN1 cDNA, and then transfected into HEK293 cells. […] Sequence, Parameter, Value, Description (1) Reagent, 2.5 uL, Enzyme in buffer (note A) (2) Compound, 23 nL, From stock solutions (3) Time, 5 minutes, Room temp (4) Reagent#2.5 ul, Luciferase detection reagent (note B) (5) Detector, 1 sec integrate, Luminescent read on Viewlux (note C) Sigma enzyme (1 mg) considered to be MW 61,000 diluted in 357 ul assay buffer to 50 uM stock. […]
`O=C(C1CCN(c2nc3ccc(Br)cc3s2)CC1)N1CCC2(CC1)OCCO2`: the Potency was 7.08 µM (active).

Turning to `C[C@@H]1O[C@@H](O[C@H]2C[C@@H](O)[C@]3(CO)[C@H]4[C@H](O)C[C@]5(C)[C@@H](C6COC(=O)C6)CC[C@]5(O)[C@@H]4CC[C@]3(O)C2)[C@H](O)[C@H](O)[C@H]1O` (stereo partly drawn), the activity change, negative = inhibition was 13.4% [at 48.7 pM].

Regarding `CC[C@]1(O)CC(O[C@@H]2CC(N(C)C)C(O)C(C)O2)c2c(cc3c(c2O)C(=O)c2c(O)cccc2C3=O)C1C(=O)OC` (stereo partly drawn), the “activity change, negative = inhibition” value is 6.06%.
